Vif imaging – inhibitors of HIV Vif. HEK293T cells, Vif self-association by quenched fluorescence, imaging, 24 h. inhibition, % at 7.49 µM. 0.35% of 340,000 active; in the data active = inhibition above about 50%, passing the limit was not always enough; inconclusive = no clear call, values can overlap the other calls; inactive = below about 31%
Neddylation inh – blocks human cullin neddylation | inhibition, % at 25 µM | AID 651699 | P61081+Q13564 | TR-FRET cullin neddylation, biochemical | 0.58% of 360,000 active; in the data active = inhibition above about 36%
Target sequence (P61081 whole entry, looked up): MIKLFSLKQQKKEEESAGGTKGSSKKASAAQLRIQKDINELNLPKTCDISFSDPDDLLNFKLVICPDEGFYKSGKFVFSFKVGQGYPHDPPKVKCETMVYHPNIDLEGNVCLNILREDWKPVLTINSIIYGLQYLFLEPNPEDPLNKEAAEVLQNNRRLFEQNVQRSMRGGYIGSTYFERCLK
Target sequence (Q13564 whole entry, looked up): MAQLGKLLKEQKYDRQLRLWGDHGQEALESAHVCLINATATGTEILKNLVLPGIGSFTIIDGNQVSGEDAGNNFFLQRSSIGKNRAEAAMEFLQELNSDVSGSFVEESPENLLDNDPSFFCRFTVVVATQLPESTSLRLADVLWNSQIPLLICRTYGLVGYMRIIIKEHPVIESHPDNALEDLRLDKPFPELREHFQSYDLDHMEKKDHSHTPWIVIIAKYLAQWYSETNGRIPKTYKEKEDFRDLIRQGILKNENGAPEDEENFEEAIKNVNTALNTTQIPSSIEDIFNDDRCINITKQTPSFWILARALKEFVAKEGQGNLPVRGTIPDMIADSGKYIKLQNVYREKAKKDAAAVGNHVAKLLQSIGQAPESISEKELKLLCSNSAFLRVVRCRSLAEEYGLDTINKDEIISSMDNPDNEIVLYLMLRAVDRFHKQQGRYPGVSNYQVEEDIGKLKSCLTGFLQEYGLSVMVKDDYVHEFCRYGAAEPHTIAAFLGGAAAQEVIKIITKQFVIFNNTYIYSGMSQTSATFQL
dFosB activator – mouse delta FosB homodimer activation. P13346. purified delta FosB, TAMRA-CDK5 oligo fluorescence polarization; percent of positive-control signal above neutral wells. activation, % at 25 µM. 0.99% of 340,000 active;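 active = mean activation above about 17%, with every replicate also reaching it, limit read from the data, passing the limit was not always enough; inconclusive = only one of the two conditions met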
INS-1E GSIS act – GLuc luminescence reporter in INS-1E cells, primary screen for activators of glucose-dependent secretion of insulin | INS-1E GLuc reporter insulin secretion, 2-3 h | activation, % at 16.6 µM | 0.61% of 370,000 active | AID 743287;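 active = lowest replicate activation of at least 40%, so every replicate reaches that level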
Bfl-1 A1 inh – inhibitors of the anti-apoptotic protein A1, read as caspase activation. MEF A1-2A-BIM cells, Caspase-Glo 3/7 luminescence, 3 h; percent of clofoctol response, vehicle zero. caspase activation, % (no concentration beside the values). 0.066% of 330,000 active. AID 2462;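 active = over half of replicate activation scores above 10%, or exactly half above 10 with the replicate mean above 10; inconclusive = replicate mean below 10 yet half the replicates above 10; inactive = over half of replicates below 10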
Neddyl inh conf – cullin neddylation inhibition, confirmation. shares compounds with Neddylation inh. TR-FRET cullin neddylation biochemical assay. calls only at 25 µM. 13% of 1,800 active; in the data active = inhibition above about 40%;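 also: neddylation substrate is the cullin 1 ring ligase complex with SKP2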
Of the large screens only hits and unclear results are named; the others gave an inactive call (follow-up assays come after a bar, where shown). Sampled rows, rich in hits. Any-hit rate of the full collection: about 1.9%.

CSc1nc2ccccc2n1CC(=O)Nc1ccc(C)c(C)c1	none
CNC[C@H]1OCCCC[C@H](C)Oc2ccc(NS(=O)(=O)c3ccccc3)cc2C(=O)N([C@@H](C)CO)C[C@@H]1C	none (no result: Vif imaging, Neddylation inh, dFosB activator, Bfl-1 A1 inh)
COc1ccc(/C=C/c2ccccc2)cc1[C@H]1[C@H]2C=CC[C@@H](C)[C@@H]2C(=O)N1Cc1ccccc1	Neddylation inh 30 | Neddyl inh conf inactive
CN1/C(=C\C=O)C(C)(C)c2ccccc21	dFosB activator 23
COc1ccc(Nc2oc(COc3ccccc3OC)nc2C#N)cc1	Neddylation inh 42 (no result: INS-1E GSIS act) | Neddyl inh conf inactive
O=C(COc1ccccc1F)N1N=C(c2cccs2)CC1c1ccco1 (stereo not drawn)	Neddylation inh 47 (no result: Vif imaging, Bfl-1 A1 inh) | Neddyl inh conf inactive
CC=Cc1ccc2n(c1=O)C[C@H]1[C@H](CO)[C@@H](C(=O)NCc3ccccc3)[C@@H]2N1Cc1ccccc1OC (mixture of isomers)	none (no result: Vif imaging, Neddylation inh, dFosB activator, Bfl-1 A1 inh)
COc1ccc(NC(=O)c2ccc(Cl)nc2)cc1S(=O)(=O)N1CCOCC1	none (no result: INS-1E GSIS act)
CO[C@@H]1CN(C)C(=O)c2ccc(NS(C)(=O)=O)cc2OC[C@H](C)N(C(=O)CC2CC2)C[C@H]1C	none (no result: Vif imaging, Neddylation inh, dFosB activator, Bfl-1 A1 inh)
CS(=O)(=O)Nc1ccccc1C(=O)NCCSc1ccccc1	Neddylation inh 42 | Neddyl inh conf inactive
C[C@H](NC(=O)C[C@@H]1CC[C@@H]2[C@H](COC[C@H](O)CN2C(=O)Nc2cccc(F)c2)O1)c1ccccc1	none (no result: Vif imaging, Neddylation inh, dFosB activator, Bfl-1 A1 inh)
COc1ccc2c3c([nH]c2c1)[C@@H](CO)N(Cc1ccccc1)CC31CN(CC2CC2)C1	none (no result: Vif imaging, Neddylation inh, dFosB activator, Bfl-1 A1 inh)
COc1ccc(N(C(=O)c2snc(C(N)=O)c2N)C(C(=O)NCc2ccccc2)c2ccc(F)cc2)c(OC)c1 (stereo not drawn)	dFosB activator 24.8 (not shown: Neddylation inh)
COc1cc2c(cc1OC)C1=C(C#N)COCN1CC2	Neddylation inh 41 (no result: INS-1E GSIS act) | Neddyl inh conf inactive
COc1cc(/C=N/NC(=O)c2ccncc2)cc(OC)c1OC	none
CCCCCCCCCCCCCCC(O)C[N+](C)(CCO)CCO (stereo not drawn)	INS-1E GSIS act 294.8 (no result: Bfl-1 A1 inh)
COc1ccc(/C=N/Nc2ncnc3c2[nH]c2ccccc23)c(OC)c1OC	INS-1E GSIS act 68.4
COc1cc(OC)cc(-c2oc3cccnc3c2C#CCCO)c1	Neddylation inh 37 | Neddyl inh conf active
O=C(Nc1ccc2c(c1)[C@H]1C[C@@H](CC(=O)N3CCOCC3)O[C@H](CO)[C@H]1O2)C1CCC1	none (no result: Vif imaging, Neddylation inh, dFosB activator, Bfl-1 A1 inh)
c1ccc2nc3c(nc2c1)c1ccccc1n3CCN1CCOCC1	INS-1E GSIS act 72
COCCN(C(=O)COC(=O)/C=C/c1ccc(C(F)(F)F)cc1)c1c(N)n(Cc2ccccc2)c(=O)[nH]c1=O	none
Cc1ccc(NC(=O)[C@H](NC(=O)[C@@H]2Cc3ccccc3CN2)c2ccccc2)c(C)c1	none
C[C@H]1CN([C@@H](C)CO)C(=O)c2cccc(NC(=O)c3cnccn3)c2O[C@@H]1CN(C)CC1CC1	none (no result: Vif imaging, Neddylation inh, dFosB activator, Bfl-1 A1 inh)
Nc1ccc(C(=O)N/N=C/c2cn(Cc3cccc(F)c3)c3ccccc23)cc1	Neddylation inh 43 | Neddyl inh conf inactive
CC(C)(CNC(=O)c1ccccc1NS(C)(=O)=O)N1CCCCC1	Neddylation inh 45 | Neddyl inh conf inactive
C[C@@H]1CN([C@@H](C)CO)C(=O)c2cc(NS(=O)(=O)c3ccc(Cl)cc3)ccc2O[C@@H]1CN(C)CC1CCCCC1	none (no result: Vif imaging, Neddylation inh, dFosB activator, Bfl-1 A1 inh)
C[C@H](NC(=O)C[C@@H]1CC[C@@H](NC(=O)c2cccnc2)[C@H](CO)O1)c1ccccc1	none (no result: Vif imaging, Neddylation inh, dFosB activator, Bfl-1 A1 inh)
COc1ccc(/C=N/NC(=O)c2cccs2)c2ccccc12	Neddylation inh 46 | Neddyl inh conf inactive
COc1ccc(NC(=O)C2(c3ccc(NC(=O)c4ccc(OC)cc4)cc3)CCCC2)cc1	INS-1E GSIS act 97.7 (not shown: Neddylation inh)
CN(C)c1ccc(/C=N/NC(=O)c2cccc(N3CCCC3=O)c2)cc1	Neddylation inh 42 | Neddyl inh conf inactive
O=C(c1cc(N2CCCCC2)nc2ccccc12)N1CCOCC1	Neddylation inh 43 | Neddyl inh conf inactive
O=C(Nc1ccc(Cl)c(Cl)c1)c1ccncc1	none (no result: Vif imaging, INS-1E GSIS act)
COC(=O)c1sc2nc3c(cc2c1N)COC(C)(C)C3	Neddylation inh 52 | Neddyl inh conf active
CN(C)C(=O)C[C@H]1C[C@H]2c3cc(NC(=O)NC4CCCC4)ccc3O[C@H]2[C@@H](CO)O1	none (no result: Vif imaging, Neddylation inh, dFosB activator, Bfl-1 A1 inh)
Nc1nccc(/C=C/c2ccc(Cl)cc2)n1	Neddylation inh 37 | Neddyl inh conf inactive
CC1(C)Oc2cc3oc(-c4cc(O)cc(O)c4)cc3cc2CC1O (stereo not drawn)	Neddylation inh 42 | Neddyl inh conf inactive
O=[n+]1cc(-c2cc3ccccc3o2)n([O-])c2c1CCCC2	Neddylation inh 44 (no result: INS-1E GSIS act) | Neddyl inh conf inactive
COc1cccc(S(=O)(=O)N2CCC3(CC2)CN(C(=O)Nc2cccc(F)c2)[C@H](CO)c2[nH]c4cc(OC)ccc4c23)c1	none (no result: Vif imaging, Neddylation inh, dFosB activator, Bfl-1 A1 inh)
COc1ccccc1C(=O)COC(=O)C1(C)CC1(Cl)Cl (stereo not drawn)	Vif imaging 71.0
Cc1cccc(C)c1NC(=O)C(c1ccncc1)n1c(=O)c(-c2ccccc2)nc2ccccc21 (stereo not drawn)	Neddylation inh 62 (no result: Vif imaging, dFosB activator, Bfl-1 A1 inh) | Neddyl inh conf active
O=C(c1cccs1)N(Cc1cccc(F)c1)C1CCS(=O)(=O)C1 (stereo not drawn)	INS-1E GSIS act 46
C[C@H](NC(=O)C[C@@H]1C[C@@H]2c3cc(NC(=O)C4CCOCC4)ccc3O[C@@H]2[C@@H](CO)O1)c1ccccc1	none (no result: Vif imaging, Neddylation inh, dFosB activator, Bfl-1 A1 inh)
CC1CCC(C(C)C)C(OCC(O)CNC(C)(C)C)C1 (stereo not drawn)	none
COc1ccc(Cc2nnc(NC(=O)Nc3ccccc3F)s2)cc1	none
Cc1ccc(-c2ccc(CCC(=O)O)n2CC2CCCO2)cc1 (stereo not drawn)	none (not shown: Neddylation inh)
C[C@H]1CN([C@@H](C)CO)C(=O)c2ccccc2-c2ccccc2CO[C@@H]1CN(C)C(=O)Nc1ccc(F)cc1	none (no result: Vif imaging, Neddylation inh, dFosB activator, Bfl-1 A1 inh)
Cc1c(C(C)NC(=O)c2cc(COc3cccc4cnccc34)on2)cnn1C (stereo not drawn)	Neddylation inh 56 | Neddyl inh conf active
CNC[C@@H]1Oc2cc(C#CCN(C)C)ccc2S(=O)(=O)N([C@@H](C)CO)C[C@@H]1C	none (no result: Vif imaging, Neddylation inh, dFosB activator, Bfl-1 A1 inh)
COc1cc2c(cc1OC)-c1cc(NC3CC3)nc(=O)n1CC2	none (no result: INS-1E GSIS act)
CCC(=O)Oc1ccc(C(=O)Nc2ccc3c(c2)C(=O)N(C2CCCCC2)C3=O)cc1	Neddylation inh 42 (no result: INS-1E GSIS act) | Neddyl inh conf inactive
CN(C)c1ccc(/C=N/NC(=O)CNC(=O)c2ccco2)cc1	Neddylation inh 41, Bfl-1 A1 inh inconclusive | Neddyl inh conf active
CC(=O)Nc1ccc2nc(-c3ccccc3)cn2c1	Neddylation inh 44 | Neddyl inh conf inactive
C[C@@H]1CCCCO[C@@H](CN(C)Cc2ccc(C(F)(F)F)cc2)[C@H](C)CN([C@@H](C)CO)C(=O)c2cc(NC(=O)C3CCCCC3)ccc2O1	none (no result: Vif imaging, Neddylation inh, dFosB activator, Bfl-1 A1 inh)
Cc1noc(C)c1NC(=O)Nc1ccc2c(c1)C(=O)N([C@@H](C)CO)C[C@@H](C)[C@@H](CN(C)S(=O)(=O)c1ccc(Cl)cc1)O2	none (no result: Vif imaging, Neddylation inh, dFosB activator, Bfl-1 A1 inh)
COc1ccc(C2=NN(C(C)=O)C(c3cccs3)C2)cc1OC (stereo not drawn)	INS-1E GSIS act 75.6
C[C@@H]1CN([C@@H](C)CO)C(=O)c2cc(NC(=O)Nc3ccccc3)ccc2O[C@@H](C)CCCCO[C@@H]1CN(C)Cc1ccncc1	none (no result: Vif imaging, Neddylation inh, dFosB activator, Bfl-1 A1 inh)
Cc1ccc(-c2nn(-c3ccccc3)cc2C2CC(c3cccs3)=NN2C(=O)CCC(=O)O)cc1 (stereo not drawn)	Neddylation inh 41 | Neddyl inh conf inactive
